Data as given in the supplement of paper PMC10849652.
Of roughly 8,800 targets only a part is listed; those with a hit were picked by preference. About 0.5% of all pairs of compound and target were hits.

Legend:
Assay in all cases: log2 fold change, soluble protein after heating vs DMSO (PISA); higher = thermal stabilisation; K562 lysate, 10 uM; active = over 0.2 and 3.5 SD of the protein, either way, in both replicates (recomputed)
erlotinib = compound: C#Cc1cccc(Nc2ncnc3cc(OCCOC)c(OCCOC)cc23)c1 [erlotinib]
Summary of the method: (§1)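 Pellets of K562 cells were dounce-homogenised in PBS pH 7.4 with 1 mM MgCl2, and the crude extract was held at 1 mg/mL protein for a 30 min treatment with 10 μM compound. Aliquots were heated for 3 min over 48°C-58°C and pooled before NP-40 was added to 0.5% at 4°C. The supernatant from 21,000xg for 90 min was quantified by TMTpro 16plex LC-MS/MS with channel sums equalised. Values are reported from duplicates as log-two fold change in thermal stability relative to solvent controls.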

[1] = compound: C/C(=N\NC(=O)C1=CC(=CC=C1)S(=O)(=O)N2CCOCC2)/C3=C(C=CC(=C3)Cl)O
Summary of the method: as §1

[2] = compound: C1=CC(=CC=C1C2=NC3=C(N2)C=C(C=C3)C(=O)N)OC4=CC=C(C=C4)Cl
Summary of the method: as §1

[3] = compound: C1=CC2=C(C=CC(=C2)/C=C\3/C(=O)NC(=NCC4=CC=CS4)S3)N=C1
Summary of the method: as §1

[4] = compound: C1=CC2=NC=CN=C2C=C1/C=C/3\C(=O)NC(=O)S3
Summary of the method: as §1

[5] = compound: C1=CC=C(C=C1)C2=NC(=C(N2)C3=CC=NC=C3)C4=CC(=C(C=C4)Cl)O
Summary of the method: as §1

[6] = compound: C1=CC=C2C(=C1)C3=NNC4=CC=CC(=C43)C2=O
Summary of the method: as §1

[7] = compound: C1CCN(C1)C(=O)NC2=CC=CC(=C2)NC3=NC=C(C(=N3)NCCC4=CN=CN4)Br
Summary of the method: as §1

[8] = compound: C1CN(CCC1(CC2=CC=C(C=C2)Cl)N)C3=NC=NC4=C3C=CN4
Summary of the method: as §1

IRAK-1-4 Inhibitor I = compound: C1COCCN1CCN2C3=CC=CC=C3N=C2NC(=O)C4=CC(=CC=C4)[N+](=O)[O-] [IRAK-1-4 Inhibitor I]
Summary of the method: as §1

ibrutinib = compound: C=CC(=O)N1CCC[C@@H](n2nc(-c3ccc(Oc4ccccc4)cc3)c3c(N)ncnc32)C1 [ibrutinib]
Summary of the method: as §1

[9] = compound: CC(=O)c1cnc2ccc(-c3cc(Cl)c(O)c(Cl)c3)nc2c1N[C@H]1CC[C@H](CN(C)C)CC1
Summary of the method: as §1

ralimetinib = compound: CC(C)(C)Cn1c(N)nc2ccc(-c3[nH]c(C(C)(C)C)nc3-c3ccc(F)cc3)nc21 [ralimetinib]
Summary of the method: as §1

[10] = compound: CC(C)(O)CC(=O)NCCn1ccc2ncnc(Nc3ccc(Oc4cccc(C(F)(F)F)c4)c(Cl)c3)c21
Summary of the method: as §1

[11] = compound: CC(C)C1=C2N=C(C=C(N2N=C1)NCC3=CC=CC=C3)NCCCCCCN
Summary of the method: as §1

[12] = compound: CC1=C(C(CC(=O)N1)C2=CC=C(C=C2)C(F)(F)F)C(=O)NC3=C(C=C4C(=C3)C=NN4)F
Summary of the method: as §1

[13] = compound: CC1=C(C2=C(C=C1)C(=O)C3=CC=CC=C3N2CCCN)C
Summary of the method: as §1

[14] = compound: CC1=C(C=C(C=C1)NC(=O)C2=CC(=CC=C2)C(C)(C)C#N)NC3=CC4=C(C=C3)N=CN(C4=O)C
Summary of the method: as §1

[15] = compound: CC1=C(C=C(C=C1)NC(=O)C2=CC(=CC=C2)N(C)C)NC(=O)C3=CC=C(C=C3)O
Summary of the method: as §1

[16] = compound: CC1=CC=C(C=C1)SC2=C3C=C(SC3=CN=C2)C(=O)N
Summary of the method: as §1

Measured: log2 fold change

GGT7 (UniProt Q9UJ14)
inactive: erlotinib -0.04 | [1] 0.07 | [2] 0.021 | [3] -0.116 | [4] 0.094 | [5] -0.059 | [6] 0.018 | [7] 0.026 | [8] -0.023 | IRAK-1-4 Inhibitor I 0.027 | ibrutinib 0.019 | [9] 0.004 | ralimetinib -0.07 | [10] -0.106 | [11] -0.05 | [12] 0.003 | [13] -0.066 | [14] -0.032 | [15] 0.035 | [16] 0.017

EXOC6 (UniProt Q8TAG9)
Chain of UniProt Q8TAG9 (Q8TAG9 whole entry, looked up): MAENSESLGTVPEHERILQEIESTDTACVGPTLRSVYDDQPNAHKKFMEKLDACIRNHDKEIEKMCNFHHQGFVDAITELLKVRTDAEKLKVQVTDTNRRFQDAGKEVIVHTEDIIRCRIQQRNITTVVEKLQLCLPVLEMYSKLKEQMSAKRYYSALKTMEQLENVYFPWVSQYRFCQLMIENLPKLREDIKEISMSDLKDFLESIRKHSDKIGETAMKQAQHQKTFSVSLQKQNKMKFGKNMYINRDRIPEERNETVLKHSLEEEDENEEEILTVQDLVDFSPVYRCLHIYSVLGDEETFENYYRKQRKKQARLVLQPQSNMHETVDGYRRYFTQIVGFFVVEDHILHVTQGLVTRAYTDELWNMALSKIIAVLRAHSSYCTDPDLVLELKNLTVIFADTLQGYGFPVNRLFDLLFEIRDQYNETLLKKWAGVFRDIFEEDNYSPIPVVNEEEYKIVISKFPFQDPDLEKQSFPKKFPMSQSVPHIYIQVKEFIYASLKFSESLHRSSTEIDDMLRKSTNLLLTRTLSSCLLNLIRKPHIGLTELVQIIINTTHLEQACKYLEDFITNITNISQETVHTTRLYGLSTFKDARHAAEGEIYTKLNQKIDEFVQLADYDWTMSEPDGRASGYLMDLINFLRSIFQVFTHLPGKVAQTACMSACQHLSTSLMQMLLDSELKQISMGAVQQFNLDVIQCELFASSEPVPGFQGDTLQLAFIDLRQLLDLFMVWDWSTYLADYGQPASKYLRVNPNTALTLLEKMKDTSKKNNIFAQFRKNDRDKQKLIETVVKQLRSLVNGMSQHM
inactive: erlotinib 0 | [1] -0.045 | [2] -0.062 | [3] -0.058 | [4] -0.044 | [5] 0.005 | [6] -0.043 | [7] 0.018 | [8] 0.008 | IRAK-1-4 Inhibitor I 0.013 | ibrutinib 0 | [9] 0.072 | ralimetinib 0.034 | [10] -0.018 | [11] -0.049 | [12] 0.048 | [13] 0.049 | [14] -0.022 | [15] 0.042 | [16] 0.01

G6PD isoform 2 (UniProt P11413)
Chain of UniProt P11413 (P11413 whole entry, looked up): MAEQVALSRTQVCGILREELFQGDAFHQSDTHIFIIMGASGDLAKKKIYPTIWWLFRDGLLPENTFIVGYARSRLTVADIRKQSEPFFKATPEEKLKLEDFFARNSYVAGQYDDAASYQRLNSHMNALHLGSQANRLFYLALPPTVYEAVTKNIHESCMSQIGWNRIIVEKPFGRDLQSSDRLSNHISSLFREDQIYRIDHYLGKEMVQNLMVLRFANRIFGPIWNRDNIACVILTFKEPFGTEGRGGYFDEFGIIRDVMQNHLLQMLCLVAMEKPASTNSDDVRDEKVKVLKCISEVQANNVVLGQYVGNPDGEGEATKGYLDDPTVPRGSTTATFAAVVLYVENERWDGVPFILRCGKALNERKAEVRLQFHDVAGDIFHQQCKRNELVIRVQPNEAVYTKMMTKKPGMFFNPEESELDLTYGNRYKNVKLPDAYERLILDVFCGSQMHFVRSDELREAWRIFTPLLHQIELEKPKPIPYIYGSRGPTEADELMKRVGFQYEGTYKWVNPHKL
inactive: erlotinib 0.034 | [1] 0.05 | [2] 0.024 | [3] 0.016 | [4] 0.018 | [5] -0.001 | [6] -0.002 | [7] 0.006 | [8] 0.011 | IRAK-1-4 Inhibitor I 0.001 | ibrutinib -0.006 | [9] 0.001 | ralimetinib 0.023 | [10] 0.012 | [11] 0.018 | [12] -0.02 | [13] 0.045 | [14] -0.002 | [15] 0.024 | [16] 0.003

FDX2 (UniProt Q6P4F2)
Chain of UniProt Q6P4F2 (Q6P4F2 whole entry, looked up): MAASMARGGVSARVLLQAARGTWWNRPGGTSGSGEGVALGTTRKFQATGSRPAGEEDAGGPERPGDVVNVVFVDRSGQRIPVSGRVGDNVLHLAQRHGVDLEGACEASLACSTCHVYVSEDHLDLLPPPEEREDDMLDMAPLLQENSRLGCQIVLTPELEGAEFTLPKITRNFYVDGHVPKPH
inactive: erlotinib -0.051 | [1] 0.063 | [2] 0.044 | [3] 0.065 | [4] -0.009 | [5] -0.041 | [6] -0.054 | [7] -0.402 | [8] -0.17 | IRAK-1-4 Inhibitor I 0.05 | ibrutinib 0.056 | [9] -0.025 | ralimetinib -0.047 | [10] -0.194 | [11] -0.039 | [12] 0.01 | [13] -0.018 | [14] 0.015 | [15] 0.05 | [16] 0.006

ENSA isoform 3 (UniProt O43768)
Chain of UniProt O43768 (O43768 whole entry, looked up): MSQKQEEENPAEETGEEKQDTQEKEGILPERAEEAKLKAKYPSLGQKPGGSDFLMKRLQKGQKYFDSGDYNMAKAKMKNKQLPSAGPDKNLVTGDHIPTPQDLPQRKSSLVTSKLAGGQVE
inactive: erlotinib -0.034 | [1] 0.032 | [2] 0 | [3] -0.013 | [4] -0.047 | [6] 0.013 | [7] 0.006 | [8] 0.006 | IRAK-1-4 Inhibitor I -0.004 | ibrutinib 0.042 | [9] 0.015 | ralimetinib -0.019 | [10] 0.02 | [11] -0.013 | [12] -0.016 | [13] 0.039 | [14] -0.042 | [15] -0.057 | [16] -0.01
active: [5] -0.459

ENO1, A0A2R8YEM5
inactive: erlotinib -0.019 | [1] 0.004 | [2] 0.011 | [3] -0.017 | [4] 0.031 | [5] 0.016 | [6] 0.009 | [7] 0 | [8] 0.032 | IRAK-1-4 Inhibitor I -0.031 | ibrutinib -0.013 | [9] 0.008 | ralimetinib -0.012 | [10] -0.016 | [11] -0.024 | [12] -0.032 | [13] 0.001 | [14] 0.012 | [15] -0.044 | [16] 0.014

FIGNL1 (UniProt Q6PIW4)
inactive: erlotinib -0.008 | [1] -0.019 | [2] -0.025 | [3] 0.005 | [4] -0.011 | [5] -0.005 | [6] -0.015 | [7] 0.035 | [8] 0.006 | IRAK-1-4 Inhibitor I 0.008 | ibrutinib 0 | [9] 0.063 | ralimetinib 0.04 | [10] 0.022 | [11] -0.006 | [12] -0.067 | [13] 0.008 | [14] -0.002 | [15] 0.02 | [16] 0.037

GALK1 isoform 2 (UniProt P51570)
Chain of UniProt P51570 (P51570 whole entry, looked up): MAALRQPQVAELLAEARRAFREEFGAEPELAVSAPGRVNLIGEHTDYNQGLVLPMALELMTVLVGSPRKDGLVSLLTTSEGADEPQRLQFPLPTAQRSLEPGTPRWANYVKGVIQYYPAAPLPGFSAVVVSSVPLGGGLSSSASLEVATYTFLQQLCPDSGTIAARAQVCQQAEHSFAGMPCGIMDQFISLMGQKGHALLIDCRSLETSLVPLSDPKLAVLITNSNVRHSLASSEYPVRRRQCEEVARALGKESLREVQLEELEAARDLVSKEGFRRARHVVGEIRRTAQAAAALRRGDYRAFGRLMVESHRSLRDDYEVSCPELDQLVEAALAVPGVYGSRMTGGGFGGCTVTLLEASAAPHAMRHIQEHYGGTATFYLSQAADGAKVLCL
inactive: erlotinib 0.021 | [1] 0.022 | [2] 0.01 | [3] -0.076 | [4] -0.024 | [5] -0.015 | [6] -0.031 | [7] 0.023 | [8] 0.058 | IRAK-1-4 Inhibitor I 0.042 | ibrutinib 0.002 | [9] 0.032 | ralimetinib -0.013 | [10] -0.001 | [11] -0.006 | [12] -0.021 | [13] -0.026 | [14] 0.002 | [15] -0.001 | [16] 0.04

EIF2D (UniProt P41214)
inactive: erlotinib 0.048 | [1] 0.019 | [2] -0.017 | [3] 0.054 | [4] 0.001 | [5] 0.008 | [6] -0.016 | [7] 0.025 | [8] 0.021 | IRAK-1-4 Inhibitor I -0.023 | ibrutinib 0.011 | [9] -0.017 | ralimetinib 0.018 | [10] 0.026 | [11] 0.03 | [12] -0.005 | [13] -0.03 | [14] -0.004 | [15] 0.016 | [16] 0.01

GART (UniProt P22102)
inactive: erlotinib -0.007 | [1] 0.022 | [2] -0.025 | [3] -0.013 | [4] 0.016 | [5] 0.015 | [6] -0.011 | [7] -0.001 | [8] -0.003 | IRAK-1-4 Inhibitor I 0.005 | ibrutinib 0.007 | [9] 0.009 | ralimetinib 0.01 | [10] 0.036 | [11] 0.013 | [12] -0.014 | [13] 0.009 | [14] -0.027 | [15] -0.006 | [16] 0.021

FAM83D (UniProt Q9H4H8)
inactive: erlotinib 0.033 | [1] 0.013 | [2] -0.049 | [3] 0.006 | [4] 0 | [5] -0.009 | [6] -0.003 | [7] -0.005 | [8] -0.004 | IRAK-1-4 Inhibitor I 0.019 | ibrutinib 0.028 | [9] 0.031 | ralimetinib 0.041 | [10] -0.018 | [11] 0.013 | [12] 0.038 | [13] -0.098 | [14] -0.032 | [15] 0.031 | [16] 0.017

GABPB1 (UniProt Q06547)
Chain of UniProt Q06547 (Q06547 whole entry, looked up): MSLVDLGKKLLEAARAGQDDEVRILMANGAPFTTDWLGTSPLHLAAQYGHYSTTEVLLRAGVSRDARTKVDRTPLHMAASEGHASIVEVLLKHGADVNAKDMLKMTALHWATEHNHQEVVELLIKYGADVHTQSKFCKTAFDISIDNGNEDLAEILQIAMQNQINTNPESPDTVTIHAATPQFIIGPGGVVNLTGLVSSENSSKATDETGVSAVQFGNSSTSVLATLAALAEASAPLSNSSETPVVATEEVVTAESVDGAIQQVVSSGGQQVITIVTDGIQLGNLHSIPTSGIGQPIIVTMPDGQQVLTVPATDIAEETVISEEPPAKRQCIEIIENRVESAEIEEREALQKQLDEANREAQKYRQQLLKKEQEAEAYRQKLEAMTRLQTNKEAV
inactive: erlotinib -0.004 | [1] 0.033 | [2] 0.012 | [3] 0.028 | [4] 0.035 | [5] 0.016 | [6] -0.009 | [7] 0.026 | [8] -0.008 | IRAK-1-4 Inhibitor I -0.042 | ibrutinib -0.106 | [9] -0.012 | ralimetinib 0.021 | [10] 0.014 | [11] 0 | [12] 0.013 | [13] -0.026 | [14] 0.003 | [15] 0.071 | [16] 0.024

GEMIN5 (UniProt Q8TEQ6)
Chain of UniProt Q8TEQ6 (Q8TEQ6 whole entry, looked up): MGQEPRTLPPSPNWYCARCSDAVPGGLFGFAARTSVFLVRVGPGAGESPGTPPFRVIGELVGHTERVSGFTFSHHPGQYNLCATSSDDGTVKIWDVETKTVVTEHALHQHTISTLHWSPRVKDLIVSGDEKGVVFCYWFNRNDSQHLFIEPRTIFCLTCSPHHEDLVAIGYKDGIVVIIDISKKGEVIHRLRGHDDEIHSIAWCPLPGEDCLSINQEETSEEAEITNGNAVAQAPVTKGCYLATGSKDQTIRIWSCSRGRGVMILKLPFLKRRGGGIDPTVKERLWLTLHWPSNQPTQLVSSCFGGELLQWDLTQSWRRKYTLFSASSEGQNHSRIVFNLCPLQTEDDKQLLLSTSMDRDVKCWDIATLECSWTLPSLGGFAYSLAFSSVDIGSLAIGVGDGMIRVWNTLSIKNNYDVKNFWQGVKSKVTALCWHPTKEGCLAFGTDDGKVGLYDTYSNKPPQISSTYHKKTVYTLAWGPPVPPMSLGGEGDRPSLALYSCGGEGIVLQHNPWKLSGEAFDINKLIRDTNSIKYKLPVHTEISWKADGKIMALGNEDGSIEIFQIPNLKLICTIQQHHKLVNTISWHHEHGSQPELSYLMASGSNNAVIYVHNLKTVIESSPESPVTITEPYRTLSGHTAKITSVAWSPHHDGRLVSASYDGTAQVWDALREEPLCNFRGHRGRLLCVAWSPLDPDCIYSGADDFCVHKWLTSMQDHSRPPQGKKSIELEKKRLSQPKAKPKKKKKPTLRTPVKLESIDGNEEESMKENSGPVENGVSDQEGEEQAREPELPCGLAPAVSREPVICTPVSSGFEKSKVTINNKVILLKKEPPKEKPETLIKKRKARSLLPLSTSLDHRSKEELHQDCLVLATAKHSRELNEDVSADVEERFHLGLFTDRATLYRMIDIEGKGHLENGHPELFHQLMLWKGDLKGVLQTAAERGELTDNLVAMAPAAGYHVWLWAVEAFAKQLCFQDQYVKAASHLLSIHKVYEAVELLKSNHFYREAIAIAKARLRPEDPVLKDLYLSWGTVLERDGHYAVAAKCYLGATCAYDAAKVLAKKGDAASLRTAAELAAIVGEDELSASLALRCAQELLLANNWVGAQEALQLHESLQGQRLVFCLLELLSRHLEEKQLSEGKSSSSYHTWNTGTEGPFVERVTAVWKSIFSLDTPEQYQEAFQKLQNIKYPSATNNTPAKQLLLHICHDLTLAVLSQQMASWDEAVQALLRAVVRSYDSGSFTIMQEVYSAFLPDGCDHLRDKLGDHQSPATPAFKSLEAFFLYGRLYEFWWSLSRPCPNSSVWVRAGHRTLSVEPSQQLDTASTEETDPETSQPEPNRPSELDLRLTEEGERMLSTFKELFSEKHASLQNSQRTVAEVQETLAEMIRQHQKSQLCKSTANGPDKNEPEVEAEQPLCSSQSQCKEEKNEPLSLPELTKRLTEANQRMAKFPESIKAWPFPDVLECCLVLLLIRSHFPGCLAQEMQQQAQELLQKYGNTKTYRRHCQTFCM
inactive: erlotinib -0.001 | [1] 0.004 | [2] -0.012 | [3] 0.015 | [4] 0.032 | [5] -0.006 | [6] -0.034 | [7] 0 | [8] -0.006 | IRAK-1-4 Inhibitor I -0.025 | ibrutinib 0.012 | [9] -0.01 | ralimetinib 0.03 | [10] -0.001 | [11] 0.016 | [12] -0.02 | [13] -0.026 | [14] 0.005 | [15] 0.014 | [16] 0.007

ENO2 (UniProt P09104)
inactive: erlotinib 0.013 | [1] 0.013 | [2] 0.03 | [3] -0.037 | [4] 0.056 | [5] -0.091 | [6] 0.024 | [7] 0.005 | [8] -0.02 | IRAK-1-4 Inhibitor I -0.036 | ibrutinib -0.008 | [9] -0.014 | ralimetinib 0.031 | [10] -0.051 | [11] -0.007 | [12] -0.013 | [13] -0.029 | [14] 0.035 | [15] 0.032 | [16] 0.011

EXOC3 (UniProt O60645)
Chain of UniProt O60645 (O60645 whole entry, looked up): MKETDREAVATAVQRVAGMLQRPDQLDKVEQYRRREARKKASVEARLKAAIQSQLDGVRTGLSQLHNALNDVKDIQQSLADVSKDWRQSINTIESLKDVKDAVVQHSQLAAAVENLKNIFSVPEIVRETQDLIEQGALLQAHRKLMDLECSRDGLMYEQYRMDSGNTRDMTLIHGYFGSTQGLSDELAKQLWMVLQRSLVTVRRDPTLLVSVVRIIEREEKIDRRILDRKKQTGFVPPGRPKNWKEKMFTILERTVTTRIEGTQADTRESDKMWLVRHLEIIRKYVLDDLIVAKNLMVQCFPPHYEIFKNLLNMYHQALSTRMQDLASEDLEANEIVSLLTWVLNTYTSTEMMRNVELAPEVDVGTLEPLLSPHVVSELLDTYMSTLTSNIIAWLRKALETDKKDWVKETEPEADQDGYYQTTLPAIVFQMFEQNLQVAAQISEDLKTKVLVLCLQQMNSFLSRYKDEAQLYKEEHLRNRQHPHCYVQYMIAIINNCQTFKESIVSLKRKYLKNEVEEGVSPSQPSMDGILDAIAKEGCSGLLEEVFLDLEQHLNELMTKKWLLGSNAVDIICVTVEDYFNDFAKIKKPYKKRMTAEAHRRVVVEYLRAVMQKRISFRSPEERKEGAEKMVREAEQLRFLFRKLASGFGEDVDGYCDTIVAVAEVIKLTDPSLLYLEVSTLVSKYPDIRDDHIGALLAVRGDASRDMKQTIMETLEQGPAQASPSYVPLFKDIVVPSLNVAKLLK
inactive: erlotinib 0.033 | [1] 0.027 | [2] 0.006 | [3] 0.033 | [4] 0.039 | [5] 0.011 | [6] -0.04 | [7] 0.018 | [8] -0.001 | IRAK-1-4 Inhibitor I 0.013 | ibrutinib -0.029 | [9] -0.012 | ralimetinib 0.025 | [10] 0.048 | [11] 0.025 | [12] 0 | [13] -0.042 | [14] 0.037 | [15] 0.067 | [16] 0.004

FLAD1 (UniProt Q8NFF5)
inactive: erlotinib 0.001 | [1] -0.108 | [2] -0.047 | [3] -0.054 | [4] -0.035 | [5] 0.012 | [6] 0.045 | [7] -0.028 | [8] -0.027 | IRAK-1-4 Inhibitor I 0.001 | ibrutinib -0.011 | [9] 0.002 | ralimetinib 0.016 | [10] -0.014 | [11] -0.072 | [12] -0.004 | [13] -0.026 | [14] 0.002 | [15] 0.011 | [16] 0.015
